Shown is part of a subset that was picked to be rich in hits.
Pf Dd2 growth: qHTS Primary assay for Inhibitors of Plasmodium falciparum Dd2 growth in vitro. P. falciparum Dd2 growth, SYBR Green, 72 h. Potency, µM (titrated, usually from 28.9 µM), for the others: top-dose activity, negative = inhibition, usual class: inhibitors. 120,000 compounds, 4.3% hits. AID 1347417, 2020; active = well fitted inhibition curve with a large enough effect;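 note: plate controls were DMSO vehicle for no effect and reference drug for full effect; nearly all actives have a fitted effect of over 65% in size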
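Readout: SYBR Green fluorescence, 485 nm excitation, 535 nm emission, after ~16 h lysis at 37C. Before that, Dd2-infected red cells (2.5% hematocrit) grew 72 h with compound, 29 uM top final concentration.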
An asterisk follows results filed as active; i = inactive; [ ] = dose if it differs, or a comment. Potency is the fitted concentration of half-maximal effect.

SMILES	Pf Dd2 growth
COc1ccccc1CC(=O)N1CCCc2ncc(C(=O)Nc3cccc(C(F)(F)F)c3)cc21	4.5µM*
Cc1ccc(C(=O)NCc2nnc3cc(-c4nc(C(C)C)no4)ccn23)cc1F	-11%
CC(=O)N1CCC(Cc2ncc(C)n2Cc2ccccc2)C1 (stereo unspecified)	-13%
COc1ccc(NC(=O)c2ccco2)cc1NC(=O)COc1ccc(Cl)cc1C	16%
O=C1NC(=NC2CCCCC2)C2(CCN(Cc3cccnc3)C2)N1c1cccnc1 (stereo unspecified)	-4%
CCN(CC)CCn1c(=N)n(CC(O)COc2ccccc2C)c2ccccc21 (stereo unspecified)	1.3µM*
CN(Cc1ccccc1)Cc1cn([C@H]2CO[C@H]3[C@@H]2OC[C@@H]3NC(=O)NCc2ccccc2)nn1	-13%
c1ccc(CNC[C@H]2Cn3c(-c4ccccc4)cnc3CO2)cc1	11µM*
Cc1cn2c(=O)cc(CN3CC[C@@](C)(O)[C@@H](O)C3)nc2s1	-9%
O=C(CC1CCCCC1)N1CCC(n2cc(-c3nc(-c4ccccc4)no3)nn2)CC1	i
O=C(c1cc2cc(F)ccc2[nH]1)N1CCC(CO)(CCCc2ccccc2)CC1	-13%
CCOC(=O)C1(Cc2ccc(Cl)cc2)CCN(C(=O)c2ccc(C)s2)CC1	-15%
Cc1cc(C(=O)Nc2ccc(-n3c(C)nc4ccccc4c3=O)cc2)ccc1[N+](=O)[O-]	-4%
Cc1ccc(-c2nnc(Nc3ccc(OC(F)(F)Cl)cc3)c3ccccc23)cc1S(=O)(=O)NC(C)(C)CO	13µM*
COc1ccc(C(=O)N2CCC[C@H]2c2nc(-c3ccc(C)cc3)no2)cc1F	i
CCN(C(=O)c1cc2c(Cl)nc3ccc(C)cc3c2s1)c1cc(OC)ccc1OC	8.9µM*
CCCCCC(=O)N1CC[C@@H](CC(=O)N(C)CCC#N)[C@@H](CC)C1	-8%[44.1 µM]
COc1ccc(-c2ccc3c(c2)C(=O)N2CC[C@H](NS(=O)(=O)c4cccs4)[C@H]2C(=O)N3)cc1	11µM*
O=c1c2[nH]c3ccccc3c2nc(SCc2ccccc2F)n1-c1ccc(F)cc1	33%
CNCc1cn(C[C@H]2CC3CCN2C[C@@H]3C(=O)N(C)C)nn1 (stereo partly specified)	50%[44.1 µM]
O=C(Nc1ccccc1)N1CCC(Oc2ccccc2-c2nc(-c3ccccc3)no2)C1 (stereo unspecified)	-5%
O=C(NCc1ccco1)N1CCc2c(nc(-c3ccc(F)cc3)[nH]c2=O)C1	-9%
NC(=O)Cc1c[nH]c2ncc(-c3cccc(F)c3)cc12	-22%[44.1 µM]
Cc1ccccc1OCC(=O)Nc1ccc2nc(SCC(=O)N(C)c3ccccc3)sc2c1	-28%
CC1(Cc2ccc3c(c2)OCO3)CCCN(CC(=O)NCc2ccco2)C1 (stereo unspecified)	-20%
SMILES	Pf Dd2 growth
O=C(NC(c1ccccc1)c1ccccc1)c1cnc2c(c1)N([S+](=O)([O-])c1cccnc1)CCC2	36%
Clc1ccc(CN2CCc3nc(Nc4ccc5c(c4)OCCO5)ncc3C2)cc1	i
O=C(NCCC1CCN(C(=O)Nc2cc(F)ccc2F)CC1)c1ccccc1	-13%
COc1ccc(CNC(=O)Cn2c(C)cc3nc4n(c(=O)c32)CCCCC4)cc1	i
COc1cccc(CCC(=O)N2CCC(CC(=O)NC3CC3)C2)c1 (stereo unspecified)	-10%
CCOc1ccc(-c2cc3nc(C4CCN(C(=O)OC(C)(C)C)CC4)c(C(=O)Nc4ccc(C)cc4Cl)cn3n2)cc1	4µM*
COc1ccc(C(=O)NC2CCN(c3cnn(CC4CC4)c(=O)c3)CC2)c(OC)c1	7.9µM*
COC(=O)c1scc(-c2ccc(C)cc2)c1S(=O)(=O)Nc1ccc(F)cc1F	4%
COc1ccc(OC)c(NC(=O)Cn2nc3c(cc2=O)CCCCC3)c1	-21%
CC(=O)N1CCN(C(=O)C2CCNCC2)C[C@@H]1C(=O)N[C@@H](CC1CCCCC1)C(N)=O	-6%
CNC(=O)CSc1cn(CC(=O)N2CCCCCC2)c2ccccc12	-24%
COc1ccc(Nc2ccc3c(n2)CN(Cc2ccc(F)cc2)C(=O)CO3)cn1	-14%[44.1 µM]
CCOc1ccc(-c2cc3nc(C4CCN(C(=O)OC(C)(C)C)CC4)c(C(=O)Nc4ccc(C)cc4C)cn3n2)cc1	8.9µM*
COc1cccc(CCC(=O)N2CCC3(CC2)N=C(c2ccc(Cl)cc2)NO3)c1	i
COc1ccc(C(=O)/C=C/c2cn(CC(O)CN3CCc4ccccc43)c3ccccc23)cc1OC (stereo unspecified)	8.9µM*
COc1ccc(NC(=O)NC[C@H]2COCc3nc4ccccc4n32)cc1	i
CN1C(=O)CO[C@H]2CN(c3ccc(C#N)cn3)C[C@H]21	-19%[44.1 µM]
COC(=O)c1ccc(OCC2c3cc(OC)c(OC)cc3CCN2C(=O)Cc2ccc(OC)cc2)cc1 (stereo unspecified)	10µM*
COc1ccc(N(Cc2cccs2)C(=O)COc2cccc(Cl)c2)cc1	-8%
COc1ccc(CNC(=O)Cn2c(=O)oc3cc(S(=O)(=O)N4CCCC4)ccc32)cc1	-1%
CC1(C(=O)N2CCc3ccccc3C2)CCCCC(=O)N1 (stereo unspecified)	-17%
Cc1ccc(C)c(-c2cc3c(=O)n(CCNC(=O)c4c(F)cccc4Cl)ccn3n2)c1	-2%
COc1ccc(N2CCN(CCCNC(=O)c3cc(Nc4ccccc4OC)nc4ccccc34)CC2)cc1	-16%
O=C(c1cccc2[nH]ccc12)N1CCC(n2cc(-c3nc(-c4ccccc4)no3)nn2)C1 (stereo unspecified)	-6%
Cc1ccc(NC(=O)N2CCN3CCCCC3C2)cc1F (stereo unspecified)	-14%
SMILES	Pf Dd2 growth
COc1ccc(C(=O)N2[C@@H]3CC[C@H]2CC(NC(=O)c2ccc(F)cc2)C3)c(OC)n1 (stereo partly specified)	i
Cc1nonc1CN(C)C(=O)c1coc(COc2ccc(F)cc2Cl)n1	i
CCC[C@H]1CN(S(=O)(=O)c2cnn(CCC)c2)C[C@@H]1N	11µM*
COc1cccc(C(=O)c2cn(CC(=O)NCc3ccccc3Cl)c3nc(C)ccc3c2=O)c1	-5%
CNC(=O)c1cc(-c2ccc(O)c(F)c2)cc2c1OCCN2Cc1cccnc1	i
COc1ccc(-c2nc3scc(CCNC(=O)Cc4ccc(F)cc4)n3n2)cc1	-12%
CC#CCn1cc2c3c(cccc31)[C@H](CC(C)C)N[C@H](C(=O)N1CCN(CCO)CC1)C2	10µM*
CCOc1ccccc1C1NC(=O)N(CC(=O)Nc2ccccc2)C2=C1C(=O)OC2 (stereo unspecified)	i
C[C@H]1CN(C(=O)c2nn(C)c3ccccc23)C[C@@H]1c1nc(-c2ccncc2)no1	i
COc1ccccc1N1CCCc2ncc(C(=O)NCCc3ccccc3)cc21	i
CCOc1ccc(-c2cc(OC(=O)c3ccc(OC)cc3)c3c(C)oc(C)c3c(=O)c2)cc1	10µM*
COCCN1C(=O)c2ccccc2C(C(=O)Nc2ccc(OC)c(Cl)c2)C12CCCC2 (stereo unspecified)	-8%
CCOc1ccc(NC(=O)c2cc(S(=O)(=O)NC3CCCCCC3)ccc2F)cc1	4µM*
O=C(C1CCCC1)N1CC2(CCCN2C2COC2)Cc2ccccc21 (stereo unspecified)	8.9µM*
Cn1c(=O)n(C)c2cc(S(=O)(=O)NCC3(O)CCCNCC3)ccc21 (stereo unspecified)	-9%
CC(C)N1C[C@@H]2C[C@H]1C(=O)N(Cc1ccc(OC(F)(F)F)cc1)c1ccccc1O2	11µM*
COc1ccc(N2CCC(N)C2=O)cc1 (stereo unspecified)	-11%
Cc1c(C(=O)N2CCCC2)oc2c1-c1nn(CC(=O)NCc3cccc(F)c3)cc1CC2	-25%

Source: PubChem BioAssay (National Center for Advancing Translational Sciences (NCATS))
